{"source": "PubChem BioAssay (NCATS)", "key": {"[1]": {"experiment": "Cytotoxicity counterscreen for NFkB agonists and antagonists (AID 624476); note: potency is the fitted concentration of half-maximal effect", "settings": "NFkB reporter cell line viability counterscreen"}, "[2]": {"experiment": "qHTS Assay for Identification of Small Molecule Agonists for NFkB Signaling Pathway. (AID 624478)", "settings": "NFkB pathway reporter cell assay, agonist mode, cells co-stimulated with 10 pM TNF alpha; series mostly up to 46.1 µM", "how_it_was_run": "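NFkB-bla ME-180 cells (beta-lactamase reporter under NFkB response element) were plated overnight, treated with compound plus TNF alpha at 10 pM final (its EC50) for 5 hrs at 37 C, then loaded with LiveBLAzer substrate for 2 hrs.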"}, "[3]": {"experiment": "qHTS Assay for Identification of Small Molecule Antagonists for NFkB Signaling Pathway. (AID 624479; calls by dose curve; note: potency is the fitted concentration of half-maximal effect)", "settings": "NFkB pathway reporter cell assay, antagonist mode; series mostly up to 38.3 µM"}, "[4]": {"experiment": "Cell Proliferation Assay against the TMD8 Cell Line (AID 651645)", "settings": "TMD8 DLBCL cell line proliferation/viability; at 46.1 µM (top of the series)", "how_it_was_run": "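TMD8 ABC DLBCL cells, 500 per well in phenol red-free RPMI with 5% FBS, were treated with compound by pin transfer and incubated 48 hours at 37C, 5% CO2. Viability was read by CellTiter-Glo luminescence, normalised to DMSO (100%) and 9.2 uM bortezomib (0%).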"}, "[5]": {"experiment": "S16 Schwann cell PMP22 intronic element beta-lactamase assay (AID 624044; calls by dose curve; note: potency is the fitted concentration of half-maximal effect; nearly all actives have a fitted effect of over 15% in size)", "settings": "S16 rat Schwann cells, PMP22 element beta-lactamase FRET, 24 h; series mostly up to 38.3 µM", "how_it_was_run": "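Rat S16 Schwann cells with beta-Lac driven by a PMP22 intronic element, compound-treated 24 h at 37 °C. LiveBLAzer FRET B/G read: 460 nm normalized to potassium clavulanate vs DMSO; 535 nm FRET as viability; concentration-effect curves classified.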"}, "[6]": {"target": "Glutaminase kidney isoform, mitochondrial (Homo sapiens) (UniProt O94925)", "sequence (O94925 whole entry, looked up, canonical isoform)": "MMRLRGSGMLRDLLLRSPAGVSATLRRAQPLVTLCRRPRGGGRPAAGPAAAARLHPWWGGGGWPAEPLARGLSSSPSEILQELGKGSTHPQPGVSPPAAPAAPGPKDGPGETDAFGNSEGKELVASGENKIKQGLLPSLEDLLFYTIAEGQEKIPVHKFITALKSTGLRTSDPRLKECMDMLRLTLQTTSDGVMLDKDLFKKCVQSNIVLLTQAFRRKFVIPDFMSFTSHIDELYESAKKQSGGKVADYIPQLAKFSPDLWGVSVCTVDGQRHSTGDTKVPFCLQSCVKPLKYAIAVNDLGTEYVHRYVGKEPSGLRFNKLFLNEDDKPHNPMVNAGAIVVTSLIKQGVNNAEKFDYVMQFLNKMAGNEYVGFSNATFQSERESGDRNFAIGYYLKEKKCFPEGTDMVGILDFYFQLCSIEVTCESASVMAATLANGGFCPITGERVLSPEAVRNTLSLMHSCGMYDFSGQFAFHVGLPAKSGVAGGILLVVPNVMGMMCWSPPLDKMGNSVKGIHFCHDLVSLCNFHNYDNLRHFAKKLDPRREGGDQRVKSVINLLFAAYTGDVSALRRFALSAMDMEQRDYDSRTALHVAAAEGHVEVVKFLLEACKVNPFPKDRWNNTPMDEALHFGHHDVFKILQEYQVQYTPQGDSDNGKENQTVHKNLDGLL", "experiment": "qHTS for Inhibitors of Glutaminase (GLS): LOPAC Validation (AID 624146);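 note: glutamate product detected by oxidase and peroxidase coupled Amplex red fluorescence gain; nearly all actives have a fitted effect of over 60% in size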", "settings": "glutaminase enzyme activity inhibition; series mostly up to 46.1 µM", "how_it_was_run": "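Coupled fluorescence readout: glutamate oxidase/HRP/Amplex Red detect glutamate formed by hKGA from L-glutamine (1 mM solution added). Buffer 45 mM KH2PO4 pH 8.2, 0.02% Tween-20; reads at t0 and 30 min RT.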"}, "[7]": {"experiment": "qHTS of Trypanosoma Brucei Inhibitors: LOPAC Validation (AID 624147)", "settings": "purified enzyme assay, luminescence, 45 min; series mostly up to 57.5 µM", "how_it_was_run": "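Luminescent Kinase-Glo Plus end-point after 45 min room-temperature reaction of T. brucei pyruvate kinase started with 130 uM ADP (final). Buffer TEA 50 mM pH 7.2 with KCl, MgCl2, BSA, Tween-20; titration-based qHTS with fitted concentration-effect curves.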"}, "[8]": {"target": "Glucagon-like peptide 1 receptor (Homo sapiens) (UniProt P43220)", "sequence (P43220 whole entry, looked up)": "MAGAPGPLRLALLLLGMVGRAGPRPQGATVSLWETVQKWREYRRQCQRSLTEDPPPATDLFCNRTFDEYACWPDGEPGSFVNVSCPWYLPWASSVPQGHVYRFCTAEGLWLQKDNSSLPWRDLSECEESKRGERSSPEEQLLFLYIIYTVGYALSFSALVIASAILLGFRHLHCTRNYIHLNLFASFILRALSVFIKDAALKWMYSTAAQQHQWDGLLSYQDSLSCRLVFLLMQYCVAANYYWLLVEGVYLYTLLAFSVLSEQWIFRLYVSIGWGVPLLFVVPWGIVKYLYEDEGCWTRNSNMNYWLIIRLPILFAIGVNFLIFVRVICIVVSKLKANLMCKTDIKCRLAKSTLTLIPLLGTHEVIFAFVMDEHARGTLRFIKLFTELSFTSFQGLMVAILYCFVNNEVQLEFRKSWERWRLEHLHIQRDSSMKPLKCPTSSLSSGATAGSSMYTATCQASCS", "experiment": "qHTS of GLP-1 Receptor Agonists: LOPAC Validation (AID 624148);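 note: higher luminescence signal means agonism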", "settings": "GLP-1R agonist cell assay; series mostly up to 46.1 µM", "how_it_was_run": "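HEK293 cells stably co-expressing GLP-1R and a cAMP-responsive luciferase reporter, plated 12 hours before compound, then incubated 4-6 hr at 37 deg C. Luminescence read 12 min after detection reagent.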"}, "[9]": {"experiment": "qHTS of Nrf2 Activators: LOPAC Validation (AID 624149)", "settings": "Nrf2/ARE reporter cell assay; series mostly up to 46.1 µM", "how_it_was_run": "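AREc32 cells carrying an ARE-driven firefly luciferase were grown overnight in OPTI-MEM with 5% FBS, then exposed to compounds for 24 hr at 37 deg C. Luciferase signal was read after 30 min with Steady-Glo at RT.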"}, "[10]": {"experiment": "HTS Assay for Allosteric Antagonists of the Human D2 Dopamine Receptor: Hit Validation in HTRF (AID 624455);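 note: stable D1 dopamine receptor cell line scored for blocking the D1 response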", "settings": "Cells stably expressing D1 dopamine receptor, inhibition mode; series mostly up to 46.1 µM", "how_it_was_run": "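Hits were examined in an HTRF assay using cells stably expressing the D1 dopamine receptor, scoring inhibition of the D1-mediated response. The preceding primary screen tracked calcium flux after an EC80 dopamine addition in force-coupled, inducible Hek293 Trex D2 cells.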"}}, "note": "Records with an inconclusive call do not appear. Where a call stands in place of a potency, no number is given. Calls of active or inactive are those of the source. Unless noted, calls come from the whole dose curve; as a rule, active = well fitted curve in the direction sought with a large enough effect; inconclusive = small, poorly fitted or top-dose-only effect, or another doubt; inactive = no such curve, though single readings can be large; an effect the other way counts as inactive or inconclusive.", "data": [{"smiles": "Cn1c(Nc2ccc(C(F)(F)F)cc2)nc2cc(Oc3ccnc(-c4ncc(C(F)(F)F)[nH]4)c3)ccc21", "values": [{"measurement": "Potency", "setting": "[1]", "value": "20.9 µM (active)"}, {"measurement": "outcome", "setting": "[2]", "value": "inactive"}, {"measurement": "Potency", "setting": "[3]", "value": "1.33 µM (active)"}, {"measurement": "viability (% of control)", "setting": "[4]", "value": 15.6, "unit": "%"}]}, {"smiles": "CCCCCCCCCCCC(CC1OC(=O)C1CCCCCC)OC(=O)C(CC(C)C)NC=O", "note": "(stereo not given)", "values": [{"measurement": "Potency", "setting": "[5]", "value": "12.6 µM (active)"}]}, {"smiles": "COc1ccc2cc([S+]([O-])Cc3ncc(C)c(OC)c3C)nc2c1", "values": [{"measurement": "outcome", "setting": "[6]", "value": "inactive"}, {"measurement": "outcome", "setting": "[7]", "value": "inactive"}, {"measurement": "outcome", "setting": "[8]", "value": "inactive"}, {"measurement": "outcome", "setting": "[9]", "value": "inactive"}, {"measurement": "outcome", "setting": "[10]", "value": "inactive"}]}]}
